Compound activity deposited in PubChem by National Center for Advancing Translational Sciences (NCATS).
A selection: hits, their analogues and other compounds. The true share with any hit is near 11%.
HTT cytoprotect – cytoprotection in Huntington HTT-Q103 PC12 cell model. PC12 HTT-Q103 induced, cytoprotection, ATP luminescence, 40 h. Potency, µM (top dose mostly 56.4 µM), inactives show cytoprotection (ATP increase), usual class: activators. 230,000 compounds, 0.14% hits. AID 1471; also: potency is read from the fitted curve at half-maximal effect; % of control where 0% means no effect; nearly all actives have a fitted effect of over 45% in size
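Huntington model: PC12 line, ecdysone-inducible HTTQ103 exon1–GFP, tebufenozide 100 nM. Test articles in a dose series. Endpoint luminescence from cellular ATP.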
GoLoco inh red – blocks human Gai1 binding to RGS12 GoLoco peptide, red readout; Gai1:RGS12 GoLoco peptide FP, rhodamine, 10 min; Potency, µM (series often up to 61.6 µM), inactives show at the top dose activity, negative = inhibition, usual class: inhibitors; 230,000 compounds, 0.44% hits; AID 880; active = well fitted inhibition curve with a large enough effect, not every such curve was filed as active; inactive = no such curve, though single readings can be large or run the other way; also: potency is read from the fitted curve at half-maximal effect; % is scaled to controls: 0 for no effect and ±100 for the full control effect; nearly all actives have a fitted effect of over 30% in size
PNC inhibitor – perinucleolar compartment assembly inhibition | activity change (PNC), negative = inhibition, % at 10 µM | 140,000 compounds, 3.1% hits | PC3M PTB-GFP, PNC prevalence imaging, 16 h; active compounds read low;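 active = readout at or below -70, meaning at least 70% loss of cells showing the perinucleolar compartment, a nuclear body marking cancer cells; inconclusive = readout between -30 and a set limit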;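 also: plate controls were DMSO wells for no effect and camptothecin positive control wells for full effect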
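Compounds are pinned in duplicate onto adhered PC3M cells stably expressing GFP-tagged PTB and incubated 16 h at 37 C. Cells are then fixed, nuclei stained with Hoechst, and PNC-positive cells counted.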
HTT aggregate – mutant huntingtin aggregation inhibition | PC12 HttQ103-GFP aggregates, Acumen cytometry, 40 h | Potency, µM (top dose mostly 46.1 µM), for the others: at the top dose activity change, negative = inhibition, hits mostly inhibitors | 220,000 compounds, 1.1% hits; also: potency is read from the fitted curve at half-maximal effect; % is scaled to controls: 0 for no effect and ±100 for the full control effect; nearly all actives have a fitted effect of over 60% in size
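Multiplexed with ATP-based cell death, this channel scores GFP aggregates in PC12 cells expressing inducible HTTex1-Q103-GFP. Induction used 100 nM tebufenozide; compounds were tested in concentration series.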
HPGD inh – blocks human HPGD enzyme activity. purified HPGD, NADH fluorescence kinetic, PGE2 substrate. AID 894. P15428. Potency, µM, for inactives: at the highest dose activity change, negative = inhibition, actives largely listed as inhibitors. 150,000 compounds, 4.3% hits; active = well fitted inhibition curve with a large enough effect, not every such curve was filed as active; inconclusive = small, poorly fitted or top-dose-only effect, or another doubt; inactive = no such curve, though single readings can be large or run the other way; also: potency is read from the fitted curve at half-maximal effect; % is scaled to controls: 0 for no effect and ±100 for the full control effect
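NADH formation kinetics: reaction with 30 uM PGE2 and 1 mM NAD+ (final), 20 nM enzyme, Tris-HCl pH 8 with Tween 20, after 15 min compound preincubation at room temperature. Fluorescence change, last versus first of five reads.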
ALDH1A1 inh – inhibitors of human aldehyde dehydrogenase 1A1 | P00352 | Purified ALDH1A1, NADH fluorescence, propionaldehyde substrate | Potency, µM (doses to about 75.3 µM), for inactives: at the top dose activity, negative = inhibition, hits mostly inhibitors | 220,000 compounds, 7.3% hits | AID 1030; active = well fitted inhibition curve with a large enough effect, not every such curve was filed as active; inconclusive = small, poorly fitted or top-dose-only effect, or another doubt; inactive = no such curve, though single readings can be large or run the other way;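 also: potency is read from the fitted curve at half-maximal effect; plate controls were no enzyme wells and a reference inhibitor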
Target sequence (P00352 whole entry, looked up): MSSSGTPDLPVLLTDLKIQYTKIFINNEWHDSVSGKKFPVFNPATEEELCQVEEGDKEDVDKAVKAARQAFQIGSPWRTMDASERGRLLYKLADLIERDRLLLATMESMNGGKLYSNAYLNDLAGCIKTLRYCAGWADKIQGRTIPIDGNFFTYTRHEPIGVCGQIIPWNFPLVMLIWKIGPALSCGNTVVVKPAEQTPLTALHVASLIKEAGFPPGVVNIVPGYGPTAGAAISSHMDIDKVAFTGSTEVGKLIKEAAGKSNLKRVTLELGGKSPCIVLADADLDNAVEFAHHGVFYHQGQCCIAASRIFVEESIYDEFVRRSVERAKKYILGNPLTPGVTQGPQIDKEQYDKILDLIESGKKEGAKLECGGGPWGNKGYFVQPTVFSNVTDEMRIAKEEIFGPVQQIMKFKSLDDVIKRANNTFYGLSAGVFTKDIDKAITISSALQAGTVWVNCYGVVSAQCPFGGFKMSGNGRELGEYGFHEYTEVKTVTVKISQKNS
Active calls of the source: *; ? = inconclusive; nt = not tested or not shown; [ ] = dose if it differs, or a comment. Unless noted, calls follow the shape of the dose curve; as a rule, active = well fitted curve in the direction sought with a large enough effect; inconclusive = small, poorly fitted or top-dose-only effect, or another doubt; inactive = no such curve, though single readings can be large; an effect the other way counts as inactive or inconclusive.

SMILES | HTT cytoprotect | GoLoco inh red | PNC inhibitor | HTT aggregate | HPGD inh | ALDH1A1 inh
Cc1nc(SCC(=O)c2ccccc2)c(C#N)c(-c2ccco2)c1C(=O)NCc1ccco1 | -30% | 17% | 31 | -13% | -21% | 10µM*
O=C(Nc1cccc(-c2cnc3ccccc3n2)c1)c1ccco1 | -8% | 16% | 46 | ? | -23% | 25µM*
CCOc1cc(CNc2ncc(-c3ccc(OC)cc3)n2C)ccc1O | -17%[0.074 µM] | 0% | 50 | 7% | -7% | 14µM*
CN(C)/C=C1\NC(=S)N(c2ccccc2)C1=O | 12%[10 µM] | -10% | nt | -2%[9.22 µM] | nt | ?
O=P(O)(O)C(O)(Cc1cccnc1)P(=O)(O)O | -44% | 7% | nt | 6% | nt | nt
O=C(c1csnn1)N1CCC2(CC1)CCN(c1cccc(-c3ccccc3)c1)CC2 | 26% | 3% | nt | nt | -13% | 3%
Cc1ccc(NC(=S)N/N=C2\CC3CC=CC23)c(C)c1 (configuration not stated) | -17% | 9% | nt | 10% | nt | 25µM*
OCCSCc1cc(Cl)cc(Cl)c1O | 21%[10 µM] | -1%[14.2 µM] | nt | nt | 0% | -11%[13.5 µM]
COc1ccc(C(=O)NC(=S)NNC(=O)c2cnccn2)cc1OC | 15%[10 µM] | 0% | ? | ? | -19% | 28µM*
c1csc(Cc2nn3c(-c4ccncc4)nnc3s2)c1 | -17% | 12% | ? | 10µM* | -23% | ?
COc1ccc(CN(C)c2ncnc(N)n2)cc1 | 13% | -8% | 2 | -5% | -5% | 18%
CCCN1C(=O)SC(CC(=O)Nc2ccccc2C)C1=O (configuration not stated) | 8%[10 µM] | 7% | 47 | 17% | -3% | 10µM*
Nc1nc(-c2ccccc2)c(N=Nc2ccc(Cl)cc2)s1 | -5%[10 µM] | 9% | -9 | -8% | ? | 28µM*
CC(=O)Nc1cccc(NC(=O)CSc2nnnn2C(C)C)c1 | 30%[10 µM] | -8% | ? | 5% | -3% | 14µM*
O=C(O)CCS(=O)(=O)c1nc(-c2cccs2)cc(C(F)(F)F)n1 | 4% | 1% | 0 | ? | ? | ?
CCOC(=O)c1ccccc1OC(=O)CS(=O)c1ccccc1[N+](=O)[O-] (configuration not stated) | -31% | 2% | nt | 21% | nt | 22µM*
Cc1[nH]c2ccccc2c1C(=O)CSc1ccccc1 | -7%[10 µM] | -8% | -10 | -7% | -10% | -8%
Cc1ccc(Cn2ccc(=O)c(OCc3c(Cl)cccc3Cl)c2C)cc1 | -31% | 12% | ? | -10%[9.22 µM] | -11% | 0%
c1cc2[nH]snc2c2nc(C3CC3)nc12 | 10% | 6% | -13 | 11µM* | -25% | -9%
CC(C)N=c1scc(-c2ccco2)n1/N=C/c1ccc(O)c(O)c1 | -88% | -1% | 11 | ? | 32µM* | -4%
O=[N+]([O-])c1ccccc1N(CC1CO1)S(=O)(=O)c1ccccc1 (configuration not stated) | 15%[10 µM] | 12% | nt | 17%[9.22 µM] | nt | 0%
Cc1ccccc1NC(=O)c1c(C)nc(SCC(=O)OCc2ccccc2)c(C#N)c1-c1ccc(F)cc1 | 8%[10 µM] | 1% | -6 | -7% | -24% | ?
Cc1ccccc1C(=O)Nc1nnc(-c2ccc(F)cc2)o1 | -47% | 12% | -16 | 10µM* | -19% | 7%
S=C(NCc1ccccc1)NCc1ccc(CNC(=S)NCc2ccccc2)cc1 | nt | 4% | ? | 12% | -20% | -9%
COc1ccc(O[C@H]2C=C[C@@H](c3ccccc3)O[C@H]2COC(=O)CC/C(C)=N\OC[C@@H](O)[C@H]2O[C@H]3OC(C)(C)O[C@H]3[C@@H]2O)cc1 | -14%[10 µM] | nt | nt | nt | nt | 8%[13.5 µM]
CNS(=O)(=O)c1cccc(C(=O)Nc2cccnc2)c1 | 8% | 2% | 8 | 0% | -11% | 7%
Cc1ccc(NS(=O)(=O)c2ccc(Cl)c(C(=O)Nc3ccccc3-c3nc4ccccc4[nH]3)c2)cc1C | -27%[10 µM] | -8% | -9 | 11µM* | ? | -96%
O=C(Nc1cccc(F)c1)N1CCCC2(CCN(C(=O)c3ccncc3)CC2)C1 | -5% | 14% | nt | nt | -7% | 19%
